Several values for one entry are separate records, joined by “and”; a condition that tells them apart may be missing. Identical values can stand only once. This is part of a sample that, as a whole, favours compounds with a hit. Of some 83,000 tested, about 20% had one in any assay.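 Cell lines were cultured in 96-well plates, exposed to a single compound concentration, and assessed for percent growth 48 hours later.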 Activity calls are given as the source filed them. The calls were made as follows: active = growth percent below 10; inactive = the rest.

The text below walks through data of PubChem BioAssay (NCI).

In the first assay the test system is T-47D breast. Nature of the assay: NCI-60 one-dose screen, 48 h (100 = growth as untreated, 0 = no growth, -100 = all killed). As to conditions: 10 µM unless noted.
In the case of `O=C(COc1ccc(/C=C2/C(=O)Nc3ccc(Cl)cc32)cc1)Nc1ccc(Br)cc1`, the growth was -22% (active).
On the same count and under the same terms, with `CCCCNc1ccc2c3c(cccc13)C(=O)N(NCC(O)COc1ccc3c(C)cc(=O)oc3c1)C2=O` (centres undefined) the figure was 80.8% (inactive); with `COc1ccc(C(=O)c2c(N)c(C#N)cn2-c2ccc([N+](=O)[O-])cc2)cc1`, 90.1% (inactive); with `C=CC(=O)N1CCN(c2ccc3nc4c(nc3c2C(F)(F)F)C(=O)c2ncccc2C4=O)CC1`, -4.37% (active).
As for `NC(=O)c1ccc(-c2ccc3ncnc(N4CCc5cc(F)c(Cl)cc54)c3c2)cn1`, the growth was 28% (inactive).
The same measure, in the same setting: with `Cc1ccc2nc(NC(=O)Nc3cccc(Cl)c3)sc2c1` the figure was 98.5% (inactive); with `O=C(c1ccc(Cl)cc1)C1[C@H](c2ccccc2Cl)[C@@H](c2ccccc2)NC12C(=O)Nc1ccccc12` (some centres undefined), -6.74% (active).
On the same count and under the same terms, with `CCCn1c(NC(=O)c2cccc(C(N)=O)c2)nc2ccc(CN3CCCCC3)cc21` the figure was 107% (inactive).
On the same count and under the same terms, to `S=C(NCCc1ccccc1)Nc1ccc(OCc2nc3ccc(Cl)cc3[nH]2)cc1` belongs 34.9% (inactive); to `Cc1ccc(Cl)cc1NC(=O)Nc1nc2ccc([N+](=O)[O-])cc2s1`, -19.7% (active).
Regarding `C[C@@H]1CN(c2ccc3ncc(C#Cc4cncc(C(=O)Nc5ccc(CN6CCN(C)CC6)c(C(F)(F)F)c5)c4)n3n2)C[C@@H](C)O1`, the growth was -62.6% (active).
Turning to `O=C1C=CC(=CC=C2N(Cc3ccc4ccccc4c3)c3ccccc3N2Cc2ccc3ccccc3c2)C=C1`, the growth was 5.78% (active) and 27.5% (inactive).
Still for that read-out and setting: with `CNS(=O)(=O)N1CCc2c(Br)c3c(c(OC)c2C1CCc1ccccc1)OCO3` (centres undefined) the figure was 6.69% (active); with `Cc1ccc(Cl)cc1NC(=O)N/C(N)=N/c1nc2ccccc2s1`, 32.4% (inactive); with `COc1ccc(N=Nc2c(N)nn3c(N)c(C#N)c(-c4ccccc4)nc23)cc1`, 16.4% (inactive).
For the compound `Cc1cccc(/C=C/c2ccc(NC(=S)NCCCCN(C)C)cc2)c1`, the growth was -67.8% (active).
Still for that read-out and setting: to `COc1ccc(-c2cc(-c3ccccc3)c(C#N)c(=O)[nH]2)cc1S(N)(=O)=O` belongs 102% (inactive); to `CC(C)(C)OC(=O)N1C/C(=C\c2ccc(F)cc2)C(=O)/C(=C/c2ccc(F)cc2)C1`, 14.4% (inactive); to `COc1cc(C=O)ccc1Oc1nc(Nc2ccc(F)cc2)nc(N(C)C)n1`, 33.3% (inactive) and 66.1% (inactive).
`N#Cc1c(-c2ccc(F)cc2)nc(SCc2ccc(F)cc2)nc1N1CCNCC1`: the growth was -66.9% (active).
On the same count and under the same terms, with `COc1ccc(-c2nc3ccc(-c4nnc(SCc5ccccc5)o4)cc3[nH]2)cc1OC` the figure was 32.4% (inactive); with `COc1cccc(NC(=O)c2ccc(NC(=O)CCl)s2)c1`, 26.2% (inactive); with `COc1ccc(/C=C/C(=O)c2ccc(S(=O)(=O)NCCNc3nc(N(C)C)nc(N4CCOCC4)n3)cc2)cc1`, 83.5% (inactive).
On to `COc1ccc(S(=O)(=O)Nc2ccc(-c3ccc4c(c3)NC(=O)/C4=C\c3ccc[nH]3)cc2)cc1OC`, for which the growth is -21% (active).
Turning to `C=CCSc1nnc(-c2ccc(-c3nc4ccc(Cl)cc4[nH]3)cc2)o1`, the growth was 68.4% (inactive).
Regarding `COc1cccc(-c2ccc(/C=N/NC(=O)c3[nH]c4ccc(Br)cc4c3-c3ccccc3)s2)c1`, the growth was 52.9% (inactive).
On the same count and under the same terms, with `Nc1nn2c(-c3cc4cc(Br)ccc4oc3=O)ccnc2c1N=Nc1ccc(Br)cc1` the figure was 29.2% (inactive); with `COc1cc(/C=C/C(=O)c2cnn(-c3cc(=O)[nH]c4ccccc34)c2C)cc(OC)c1OC`, 10.7% (inactive).
`COc1ccc(-c2nc3ccc(-c4nnc(SCC(=O)Nc5ccc(/C(C)=N\O)cc5)o4)cc3[nH]2)cc1`: the growth is 53.1% (inactive).
The same measure, in the same setting: to `CCOC(=O)c1ccc(NC(=S)NC(=O)c2cccc(NC(=O)c3ccc(C)cc3)c2)cc1` belongs 67.9% (inactive).
Same read-out and setting: to `Cn1cc(-c2cc(N)n3nc(-c4c[nH]c5ccccc45)cc3n2)c2cc(F)ccc21` belongs 15.8% (inactive); to `COC(=O)c1ccc(-c2c(-c3ccccc3)c(F)c3oc(C(=O)OC)c(N)c3c2-c2ccccc2)cc1`, 64.5% (inactive); to `COc1ccc(-c2cc(C(=O)OCc3ccc(Br)cc3)nn2-c2ccc(S(C)(=O)=O)cc2)cc1OC`, 48.4% (inactive).
With `COc1ccc2ccccc2c1/C=C1\SC(=Nc2ccc(O)cc2)NC1=O`, the growth was 36.4% (inactive).
On the same count and under the same terms, with `COc1ccc2[nH]c(O)c(N=Nc3nc(-c4ccc(C#N)cc4)cs3)c2c1` the figure was 54.7% (inactive); with `Cc1ccc(C(C)C)cc1Oc1cccc(-c2c(-c3ccc(C(F)(F)F)cc3)ncn2C2CCNCC2)n1`, -83.6% (active); with `Cc1cc(C2(c3cc(C)c(OCC(O)CNc4c(C)n(C)n(-c5ccccc5)c4=O)cc3C(C)C)OC(=O)c3ccccc32)c(C(C)C)cc1OCC(O)CNc1c(C)n(C)n(-c2ccccc2)c1=O` (centres undefined), 1.64% (active).

A further assay deals with BT-549 breast. The description is as above. The note with it: 10 µM unless noted.
As for `O=C(COc1ccc(/C=C2/C(=O)Nc3ccc(Cl)cc32)cc1)Nc1ccc(Br)cc1`, the growth was -34.2% (active).
Same read-out and setting: to `CCCCNc1ccc2c3c(cccc13)C(=O)N(NCC(O)COc1ccc3c(C)cc(=O)oc3c1)C2=O` (centres undefined) belongs 95.8% (inactive).
On the same count and under the same terms, with `COc1ccc(C(=O)c2c(N)c(C#N)cn2-c2ccc([N+](=O)[O-])cc2)cc1` the figure was 113% (inactive).
Still for that read-out and setting: with `C=CC(=O)N1CCN(c2ccc3nc4c(nc3c2C(F)(F)F)C(=O)c2ncccc2C4=O)CC1` the figure was 10.1% (inactive); with `NC(=O)c1ccc(-c2ccc3ncnc(N4CCc5cc(F)c(Cl)cc54)c3c2)cn1`, 61.1% (inactive).
For `Cc1ccc2nc(NC(=O)Nc3cccc(Cl)c3)sc2c1`, the growth was 121% (inactive).
The same measure, in the same setting: to `O=C(c1ccc(Cl)cc1)C1[C@H](c2ccccc2Cl)[C@@H](c2ccccc2)NC12C(=O)Nc1ccccc12` (some centres undefined) belongs -77.4% (active); to `CCCn1c(NC(=O)c2cccc(C(N)=O)c2)nc2ccc(CN3CCCCC3)cc21`, -48% (active).
Still for that read-out and setting: with `S=C(NCCc1ccccc1)Nc1ccc(OCc2nc3ccc(Cl)cc3[nH]2)cc1` the figure was 45.9% (inactive); with `Cc1ccc(Cl)cc1NC(=O)Nc1nc2ccc([N+](=O)[O-])cc2s1`, -30.3% (active); with `C[C@@H]1CN(c2ccc3ncc(C#Cc4cncc(C(=O)Nc5ccc(CN6CCN(C)CC6)c(C(F)(F)F)c5)c4)n3n2)C[C@@H](C)O1`, -75.4% (active).
Still for that read-out and setting: to `O=C1C=CC(=CC=C2N(Cc3ccc4ccccc4c3)c3ccccc3N2Cc2ccc3ccccc3c2)C=C1` belongs 9.59% (active) and 29.8% (inactive); to `CNS(=O)(=O)N1CCc2c(Br)c3c(c(OC)c2C1CCc1ccccc1)OCO3` (centres undefined), -68.8% (active); to `Cc1ccc(Cl)cc1NC(=O)N/C(N)=N/c1nc2ccccc2s1`, -7.19% (active).
As for `COc1ccc(N=Nc2c(N)nn3c(N)c(C#N)c(-c4ccccc4)nc23)cc1`, the growth was -16.7% (active).
On the same count and under the same terms, to `Cc1cccc(/C=C/c2ccc(NC(=S)NCCCCN(C)C)cc2)c1` belongs -72.6% (active); to `COc1ccc(-c2cc(-c3ccccc3)c(C#N)c(=O)[nH]2)cc1S(N)(=O)=O`, 89.5% (inactive).
Turning to `CC(C)(C)OC(=O)N1C/C(=C\c2ccc(F)cc2)C(=O)/C(=C/c2ccc(F)cc2)C1`, the growth was -88.1% (active).
On the same count and under the same terms, to `COc1cc(C=O)ccc1Oc1nc(Nc2ccc(F)cc2)nc(N(C)C)n1` belongs 77.3% (inactive) and 16.5% (inactive); to `N#Cc1c(-c2ccc(F)cc2)nc(SCc2ccc(F)cc2)nc1N1CCNCC1`, 82.7% (inactive); to `COc1ccc(-c2nc3ccc(-c4nnc(SCc5ccccc5)o4)cc3[nH]2)cc1OC`, 49.7% (inactive).
Still for that read-out and setting: to `COc1cccc(NC(=O)c2ccc(NC(=O)CCl)s2)c1` belongs 27.2% (inactive); to `COc1ccc(/C=C/C(=O)c2ccc(S(=O)(=O)NCCNc3nc(N(C)C)nc(N4CCOCC4)n3)cc2)cc1`, 105% (inactive).
Same read-out and setting: with `COc1ccc(S(=O)(=O)Nc2ccc(-c3ccc4c(c3)NC(=O)/C4=C\c3ccc[nH]3)cc2)cc1OC` the figure was 13.3% (inactive); with `C=CCSc1nnc(-c2ccc(-c3nc4ccc(Cl)cc4[nH]3)cc2)o1`, 22.6% (inactive).
Turning to `COc1cccc(-c2ccc(/C=N/NC(=O)c3[nH]c4ccc(Br)cc4c3-c3ccccc3)s2)c1`, the growth is -26.9% (active).
On the same count and under the same terms, with `Nc1nn2c(-c3cc4cc(Br)ccc4oc3=O)ccnc2c1N=Nc1ccc(Br)cc1` the figure was 40.7% (inactive).
On the same count and under the same terms, with `COc1cc(/C=C/C(=O)c2cnn(-c3cc(=O)[nH]c4ccccc34)c2C)cc(OC)c1OC` the figure was -4.19% (active).
The same measure, in the same setting: to `COc1ccc(-c2nc3ccc(-c4nnc(SCC(=O)Nc5ccc(/C(C)=N\O)cc5)o4)cc3[nH]2)cc1` belongs -62.3% (active); to `CCOC(=O)c1ccc(NC(=S)NC(=O)c2cccc(NC(=O)c3ccc(C)cc3)c2)cc1`, 63.3% (inactive); to `Cn1cc(-c2cc(N)n3nc(-c4c[nH]c5ccccc45)cc3n2)c2cc(F)ccc21`, 98.3% (inactive).
As to `COC(=O)c1ccc(-c2c(-c3ccccc3)c(F)c3oc(C(=O)OC)c(N)c3c2-c2ccccc2)cc1`, the growth is 95.7% (inactive).
Still for that read-out and setting: with `COc1ccc(-c2cc(C(=O)OCc3ccc(Br)cc3)nn2-c2ccc(S(C)(=O)=O)cc2)cc1OC` the figure was 74% (inactive); with `COc1ccc2ccccc2c1/C=C1\SC(=Nc2ccc(O)cc2)NC1=O`, -22.6% (active).
The same measure, in the same setting: to `COc1ccc2[nH]c(O)c(N=Nc3nc(-c4ccc(C#N)cc4)cs3)c2c1` belongs 63.2% (inactive); to `Cc1ccc(C(C)C)cc1Oc1cccc(-c2c(-c3ccc(C(F)(F)F)cc3)ncn2C2CCNCC2)n1`, -98.6% (active); to `Cc1cc(C2(c3cc(C)c(OCC(O)CNc4c(C)n(C)n(-c5ccccc5)c4=O)cc3C(C)C)OC(=O)c3ccccc32)c(C(C)C)cc1OCC(O)CNc1c(C)n(C)n(-c2ccccc2)c1=O` (centres undefined), 27.3% (inactive).
